Results on 8 compounds are retold here after PubChem BioAssay (NCI).

Assay in all cases: NCI-60 one-dose screen, 48 h (100 = growth as untreated, 0 = no growth, -100 = all killed)
Settings in all cases: 10 µM unless noted

Test [1] relates to SK-MEL-2 melanoma.
Test [2] deals with EKVX NSCLC.
The test system of test [3] is SN12C renal.
In test [4] the test system is UO-31 renal.
The subject of test [5] is TK-10 renal.
Test [6] relates to ACHN renal.
The subject of test [7] is CAKI-1 renal.
The test system of test [8] is A498 renal.
Test [9] has as its system CCRF-CEM leukemia.
Test [10] concerns MOLT-4 leukemia.
Test [11] concerns SR leukemia.
Test [12] deals with RPMI-8226 leukemia.
Test [13] deals with OVCAR-8 ovarian.
Test [14] concerns OVCAR-5 ovarian.
For test [15], the system named is OVCAR-4 ovarian.
Test [16] concerns SK-OV-3 ovarian.
In test [17] the test system is IGROV1 ovarian.
The subject of test [18] is OVCAR-3 ovarian.
Test [19] deals with HS 578T breast.
In test [20] the test system is NCI/ADR-RES ovarian.

About 83,000 compounds went through this panel and 20% of them were active in at least one assay; those are over-represented in the sample as a whole.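 96-well plates, one dose, 48 hours. Percent growth reported; active if below 10.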 Unmarked numbers belong to inactive results. Activity calls are given as the source filed them.

Regarding `Nc1nn2c(-c3cc4cc(Br)ccc4oc3=O)ccnc2c1N=Nc1ccc(Br)cc1`, the growth in test [1] is 60%; in test [2], 25.9%; in test [3] it was -23.6% (active); in test [4] it was 0.343% (active); in test [5], 23.4%; in test [6], 10.7%. The growth was 3.98% (active) in test [7]; -4.21% (active) in [8]; 96.6% in [9]; 83.1% in [10]; 29.7% in [11]; 86.3% in test [12]. Moreover, the growth was 14.5% in test [13]; 11.8% in test [14]; 12.8% in test [15]; 22.4% in test [16]; -16.1% (active) in test [17]; 5.27% (active) in [18]. In addition, the figures for the growth in test [19] and in test [20] were 28.3% and 14.1%, respectively.
Regarding `Clc1ccc(-c2nc3c4c(-c5ccccc5)c(-c5ccccc5)n(Cc5ccccc5)c4ncn3n2)cc1`, the growth in [1] is -10.4% (active); in [2] it was 2.2% (active); in test [3] it was 0.356% (active); in test [4], 1.71% (active); in test [5], 24.1%; in test [6] it was -4.9% (active). Also, the growth in test [7] is -20.1% (active); in [8] it was -17.4% (active); in [9], -2.09% (active); in test [10], -5.99% (active); in test [11] it was 5.49% (active); in test [12], -34.7% (active). In addition, the growth is 11.6% in test [13]; 16.6% in test [14]; 16.4% in [15]; -10.2% (active) in test [16]; 16.1% in [17]; 14.7% in [18]. Besides, the growth was -8.15% (active) in test [19] and 70.9% in [20].
With `Cc1ccc(NC(=O)N/N=C/c2c[nH]c3ccccc23)c(C)c1`, the growth was 20.5% in [1]; 34.7% in test [2]; 15.9% in test [3]; 26.6% in test [4]; 30.5% in [5]; 22.8% in test [6]. In addition, the growth is 29.1% in test [7]; 55.7% in [8]; 10% in test [9]; 6.25% (active) in [10]; 12.3% in test [11]; 9.67% (active) in test [12]. Moreover, the growth in test [13] was -23.7% (active); in test [14] it was 15.5%; in test [15] it was 47.3%; in test [16] it was 21.8%; in test [17] it was 22.3%; in test [18] it was -33.2% (active). Further, the growth in [19] was 20.4%; in test [20], 3.88% (active).
For the compound `O=c1ccc(Cn2c(C(F)(F)F)cc3c(Cl)ncnc32)c[nH]1`, the growth was -86.2% (active) in test [1]; 95.4% in test [2]; 47.9% in test [3]; -88.4% (active) in test [4]; 111% in test [5]; -54.5% (active) in test [6]. In addition, the growth in test [7] was 78.1%; in test [8], 136%; in [9], 11.8%; in test [10], -26.6% (active); in [11] it was -53.9% (active); in test [12], 81.1%. Besides, the growth in test [13] was 0.681% (active); in [14] it was 126%; in test [15], -2.63% (active); in test [16] it was 119%; in test [17] it was -67.4% (active); in [18], -20% (active). The growth was -14.4% (active) in test [19] and 61.3% in test [20].
For the compound `COc1ccc(NC(=O)Nc2nc3ccc([N+](=O)[O-])cc3s2)cc1`, the growth in [1] was 33.4%; in [2], 9.23% (active); in [3] it was 9.66% (active); in test [4], -5.06% (active); in [5], 29.7%; in test [6], 10.8%. In addition, the growth is 13.9% in test [7]; 21.8% in test [8]; 11.2% in [9]; 8.05% (active) in [10]; 5.15% (active) in test [11]; -2.91% (active) in test [12]. For the same compound, the growth is 17.1% in test [13]; 60.4% in [14]; 15.2% in test [15]; 58.6% in test [16]; 26.4% in [17]; 18% in test [18]. Further, the growth in test [19] is 5.84% (active); in test [20] it was -1.49% (active).
With `COc1ccccc1NC(=O)N/N=C/c1c[nH]c2ccccc12`, the growth in test [1] is -24.9% (active); in [2] it was 12.3%; in [3] it was 23.2%; in [4], 39.1%; in test [5], 33.2%; in test [6], 25.8%. In addition, the growth in test [7] was 42%; in [8] it was 60.6%; in test [9], 17.4%; in [10], 7.13% (active); in test [11] it was 14.6%; in test [12], 13.5%. The growth in test [13] is 19.3%; in test [14] it was 34.4%; in test [15], 61.2%; in test [16] it was 26.2%; in [17], 38.7%; in test [18], -32.1% (active). Besides, the growth in test [19] is 23.8%; in test [20], -9.65% (active).
For the compound `CCCCNc1ccc2c3c(cccc13)C(=O)N(c1cccc(-c3nn(-c4ccccc4)cc3-c3nc4ccccc4s3)c1)C2=O`, the growth in test [1] was 98.1%; in test [2], 96.4%; in test [3] it was 101%; in test [4] it was 70.4%; in [5], 110%; in test [6] it was 96.3%. Further, the growth in test [7] is 82.2%; in test [8], 131%; in test [9] it was 105%; in [10] it was 113%; in [11], 95.5%; in test [12] it was 95.3%. Besides, the growth is 107% in [13]; 104% in test [14]; 101% in [15]; 126% in test [16]; 98.4% in [17]; 111% in test [18]. Moreover, the growth is 110% in test [19] and 98% in test [20].
As to `CC(=O)C[n+]1cccc2c3ccccc3ccc21`, the growth is 106% in test [1]; 56.6% in test [2]; 80.1% in test [3]; 83% in [4]; 101% in test [5]; 92.1% in test [6]. The growth was 94.1% in [7]; 110% in test [8]; 65.5% in [9]; 53.9% in [10]; 66.3% in [11]; 64% in test [12]. The growth was 81.5% in [13]; 103% in test [14]; 63.8% in [15]; 96.1% in test [16]; 95.2% in test [17]; 70% in test [18]. The growth is 102% in test [19] and 107% in [20].
